Bioassay records: PubChem BioAssay, National Center for Advancing Translational Sciences (NCATS)
An excerpt weighted towards active compounds, which were near 3.6% of everything screened.
Abeta rescue = compounds reversing amyloid beta toxicity in yeast; Potency, µM (titrated, usually from 46.1 µM), usual class: activators; 0.063% of 410,000 active; yeast expressing A-beta42, growth rescue, OD600, 48 h; response scale: 0% DMSO, 100% iron-clioquinol control; AID 1347071; further: nearly all actives have a fitted effect of over 55% in size
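Growth rescue measured by 600 nm absorbance after 48 h yeast culture at 30 C with compound. Values normalized between DMSO and an equimolar ferric chloride plus clioquinol control.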
MmCpn inh = inhibitors of Methanococcus maripaludis chaperonin TRiC (MmCpn); purified Mm-Cpn ATPase, ADP Transcreener TR-FRET; Potency, µM (doses to about 76.9 µM), actives largely listed as inhibitors; 0.031% of 330,000 active; AID 504842; further: nearly all actives have a fitted effect of over 80% in size
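Reaction buffer contained 30 mM Tris pH 7.4, 100 mM KCl, 5 mM MgCl2 and 1 mM DTT. Mm-CPN (25 nM final) hydrolysed 10 uM ATP over 30 min at 37°C; ADP was read by HTRF.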
aSyn rescue = inhibitors of alpha-synuclein toxicity in yeast; Potency, µM (series often up to 46.1 µM), actives largely listed as activators; Yeast expressing alpha-synuclein, growth rescue, BacTiter-Glo, 24 h; 0.14% of 370,000 active; further: nearly all actives have a fitted effect of over 65% in size
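Readout is rescue of growth in alpha-synuclein-expressing yeast, so inhibitors of toxicity appear as activators. Growth after 24 hr at 30 deg C in galactose medium is quantified by luminescence.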
ClpP mod = qHTS Assay for Activators of ClpP; ATP-dependent Clp protease proteolytic subunit (Bacillus subtilis (strain 168)), P80244; purified B. subtilis ClpP, FRET peptide cleavage, 20 min; Potency, µM (top dose mostly 57.5 µM); 1.9% of 340,000 active; active means well fitted falling curve with a large enough effect; inconclusive means small, poorly fitted or top-dose-only effect; inactive means no such curve, though single readings can be large or run the other way; further: the source files actives as falling curves though it sought activators and does not explain the sign; nearly all actives have a fitted effect of over 65% in size
Target sequence (P80244 whole entry, looked up): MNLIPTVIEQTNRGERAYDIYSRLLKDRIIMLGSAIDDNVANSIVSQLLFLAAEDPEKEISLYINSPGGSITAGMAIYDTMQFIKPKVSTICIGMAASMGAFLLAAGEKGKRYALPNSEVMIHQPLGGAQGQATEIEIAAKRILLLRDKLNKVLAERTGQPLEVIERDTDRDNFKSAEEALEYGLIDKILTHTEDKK
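ClpP 10 microg/mL final, pH 8 Tris/KCl buffer with BSA, glycerol, Tween-20; compound pinned in; FRET-FV substrate; RT 20 min; Ex320/Em430; ΔFRET vs ADEP 5.8 microM, DMSO, no enzyme.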
TDP43 rescue = rescues yeast growth from TDP-43 toxicity; Potency, µM (top dose mostly 46.1 µM), actives largely listed as activators; TDP-43 expressing yeast growth rescue, BacTiter-Glo, 24 h; 1.8% of 410,000 active; further: nearly all actives have a fitted effect of over 50% in size
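Galactose-induced TDP-43 yeast, OD600=0.02, compound pinned; 24 hr, 30 deg C; BacTiter-Glo luminescence for growth. Inhibitors of TDP-43 toxicity read as activators.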
FUS suppressor = rescues growth of FUS-expressing yeast; Potency, µM (highest dose often 76.6 µM), usual class: activators; S. cerevisiae FUS-expressing, growth rescue, OD600, 24 h; 0.24% of 390,000 active; further: nearly all actives have a fitted effect of over 55% in size
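FUS-expressing yeast, raffinose-pregrown, induced in 2% galactose minimal medium at OD 0.005; compounds in a dilution series, 24hr at 30C. Growth restoration read as absorbance at 600 nm. CP55940 positive control, DMSO negative.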
Numbers stand for hits; n = inactive; u = inconclusive; x = no result given; ! = repeats disagree; [ ] = another dose, or the depositor's remark. Unless noted, the call rests on the fitted dose curve; in most records, active means well fitted curve in the direction sought with a large enough effect; inconclusive means small, poorly fitted or top-dose-only effect, or another doubt; inactive means no such curve, though single readings can be large; an effect the other way counts as inactive or inconclusive.

SMILES	Abeta rescue	MmCpn inh	aSyn rescue	ClpP mod	TDP43 rescue	FUS suppressor
FC(F)Oc1ccc(NC(=S)N2CCN(Cc3ccccc3)CC2)cc1	n	n	n	8.91µM	n[9.22 µM]	n
Brc1c(CSc2nncn2-c2ccccc2)nc2ncccn12	n	n	n	10µM	n	n
O=C(Nc1cc(F)cc(F)c1)c1sc(Cl)nc1-c1ccccc1	n	50µM	n	n	n	n
OC[C@@H]1CN(Cc2ccc(Cl)cc2)C[C@H](n2cnc3c(N4CCN(c5ccccc5)CC4)ncnc32)O1	n	x	u	u	32µM	u
c1ccc(-c2nnc3n2N=C(c2ccc4ccccc4c2)CS3)cc1	x	x	x	x	x	n
ICC[n+]1csc2ccccc21	x	x	n	n	x	x
COC(=O)c1cccnc1-n1c(=O)c2cccnc2n(CC(=O)Nc2ccccc2F)c1=O	n	x	x	n	n	n
Cc1ccc(C)c(N(CC(=O)Nc2ccccc2C(=O)NCc2ccco2)S(=O)(=O)c2ccccc2)c1	n	n	n	35µM	n	u
NC(=O)c1ccc2nc(-c3ccccc3)c(-c3ccccc3)nc2c1	n	n	n	n	n	n
Cc1cc(C)cc(-n2c(C)nc3cc(C(=O)O)ccc32)c1	n	n	n	n	12.6µM!	n
CCN1CCN(C(=O)c2ccc3nc(-c4ccccc4)c(-c4ccccc4)nc3c2)CC1	n	n	n	16µM	n	n
CN(C)c1ccc(C(=S)N2CCCCCC2)cc1	n	n	n	n	n	n
CCc1cccc(Nc2c3c(nc4ncnn24)CCC3)c1	n	n	n	n	18µM	n
COc1ccc(CCn2c(=S)[nH]c(=O)c3cccnc32)cc1OC	x	x	n	n	x	x
O=C(COC(=O)/C=C/c1ccc(C(F)(F)F)cc1)NCC1CCCO1 (stereo not drawn)	n	n	n	n	25µM	n
C/C(=N\Nc1cc(C)nc(-c2ccccc2O)n1)c1ccccc1	n	n	n	x	10µM	n
Nc1ncnc2c1nc(Br)n2C1OC2COP(=O)(O)O[C@@H]2C1O (stereo partly drawn)	x	x	n	x	x	x
Cc1ccc(S(=O)(=O)CCC(=O)OCc2ccc(Cl)cc2)cc1	n	n	n	n	25µM	x
Cc1ccc(CC2(C)C(=O)Nc3c(Cl)cccc32)cc1 (stereo not drawn)	n	x	6.3µM	n	n	n
O=C(CS(=O)(=O)c1ccccc1)Nc1nc(-c2ccccc2)cs1	n	n	n	n	u	n
CCOc1ccc(S(=O)(=O)NCC2CCCO2)c2cccnc12 (stereo not drawn)	n	n	n	39.8µM	n	n
COC(=O)c1cc(S(=O)(=O)N2CCCN(C(C)=O)CC2)cn1C	x	x	x	x	x	n
CN[C@H](CC(C)C)C(=O)N[C@H]1C(=O)N[C@@H](CC(N)=O)C(=O)N[C@@H]2C(=O)N[C@H]3C(=O)N[C@H](C(=O)N[C@H](C(=O)O)c4cc(O)cc(O)c4-c4cc3ccc4O)[C@H](O)c3ccc(c(Cl)c3)Oc3cc2cc(c3O[C@@H]2O[C@H](CO)[C@@H](O)[C@H](O)[C@@H]2O[C@H]2C[C@](C)(N)[C@H](O)[C@H](C)O2)Oc2ccc(cc2Cl)[C@H]1O	x	x	n	x	x	x
CC1CCCN(S(=O)(=O)c2ccc(CN3C(=O)c4cccnc4C3=O)cc2)C1 (stereo not drawn)	n	n	0.56µM	n	u	n
O=C(Cc1c(F)cccc1Cl)c1ccc(O)cc1O	n	u	n	n	16µM	n
SMILES	Abeta rescue	MmCpn inh	aSyn rescue	ClpP mod	TDP43 rescue	FUS suppressor
COc1cccc(-n2ccnc2SCC(=O)Nc2nccs2)c1	n	n	n	28.2µM	n	n
COc1ccc(NS(=O)(=O)c2ccc(-c3cnc(C4CC4)o3)cc2)cc1OC	n	n	n	n	n	n
COc1cccc(CNC(=O)COC(=O)C2CCN(c3ccc(C(F)(F)F)cn3)CC2)c1	n	n	n	n	12.6µM	x
COc1ccc(Br)cc1C(=O)Nc1cccc(NC(=O)c2ccco2)c1	n	n	n	n	8.91µM	x
COc1ccc(CCN(C)C(=O)CSc2nnc(C3CC3)n2N)cc1OC	n	n	n	25µM	n	n
Cc1cc(C)nc(Nc2ccc(C)c([N+](=O)[O-])c2)n1	n	n	n	x	20µM	n
Cc1noc(C)c1-c1ccc(C(=O)NCCc2ccccc2)c2occc12	n	x	n	u	32µM	u
